Results on eleven molecules are retold here after the supplement of paper PMC8007513.

The test system of this assay is Trichoderma virens ATCC 9645. In words: growth yield (OD600) with compound + IPBC relative to untreated control; higher = less growth inhibition. The conditions noted are these: compound concentration: 100 uM, IPBC concentration: 200 ng/ml. In outline: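 Trichoderma virens ATCC 9645 spores, from potato dextrose agar plates grown for 7 days, were brought to 15,000 spores ml^−1 in potato dextrose broth and dispensed as 100 μl aliquots into 96-well plates. Each aliquot received library compounds at 100 μM final, with or without a biocide at 200 ng ml^−1, before growth at 30 °C and OD600 readings on a BioTek EL800 at 40 h and 72 h. Growth is expressed relative to the control containing neither agent and represents means of duplicate screens.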

Where a name gives a salt, the structure may show the parent alone. ± gives the standard error. Out of some 1,300 compounds screened, about 130 (10%) showed an effect of 50% or more. What follows is part of a selection rich in strong results, with near analogues and random picks from the rest.

Take `O=C([O-])c1ccccc1-c1c2cc(Br)c(=O)cc-2oc2[c]([Hg+])c([O-])c(Br)cc12.[Na+].[Na+].[OH-]` [Merbromin] + CCCCNC(=O)OCC#CI [3-iodo-2-propynyl butylcarbamate (IPBC)]: the growth yield runs as follows: (40 h) 5.4 ± 0.64%; (72 h) 3.99 ± 0.21%.
Taken in the same sequence, the figures for `COc1ccc([C@@H]2CC(=O)c3c(O)cc(O[C@@H]4O[C@H](CO[C@@H]5O[C@@H](C)[C@H](O)[C@@H](O)[C@H]5O)[C@@H](O)[C@H](O)[C@H]4O)cc3O2)cc1O` [Hesperidin] + CCCCNC(=O)OCC#CI [3-iodo-2-propynyl butylcarbamate (IPBC)] were 86.41 ± 0.64% and 92.6 ± 2.2%.
Consider `C[C@@H](O[C@H]1OCCN(Cc2n[nH]c(=O)[nH]2)[C@H]1c1ccc(F)cc1)c1cc(C(F)(F)F)cc(C(F)(F)F)c1` [Aprepitant] + CCCCNC(=O)OCC#CI [3-iodo-2-propynyl butylcarbamate (IPBC)], for which the growth yield was found to be 113 ± 12% (40 h) and 104 ± 8.8% (72 h).
On to `CNCCc1ccccn1` [Betahistine mesylate] + CCCCNC(=O)OCC#CI [3-iodo-2-propynyl butylcarbamate (IPBC)], for which the growth yield reads like this: (40 h) 88 ± 8.3%; (72 h) 92 ± 5.6%.
In the case of `O=C(NCNC(=O)NC1C(=O)NC(=O)N1CO)NC1C(=O)NC(=O)N1CO` (configuration not stated) [Imidurea] + CCCCNC(=O)OCC#CI [3-iodo-2-propynyl butylcarbamate (IPBC)], the growth yield runs as follows: (40 h) 89 ± 7%; (72 h) 92.5 ± 5.5%.
`CCCc1cc(=O)[nH]c(=S)[nH]1` [Propylthiouracil] + CCCCNC(=O)OCC#CI [3-iodo-2-propynyl butylcarbamate (IPBC)]: the growth yield came out at 90.1 ± 11% (40 h) and 93 ± 6.4% (72 h).
For `CCCCCCNC(=O)n1cc(F)c(=O)[nH]c1=O` [Carmofur] + CCCCNC(=O)OCC#CI [3-iodo-2-propynyl butylcarbamate (IPBC)], in that order: 21.9 ± 0.95% and 31.4 ± 0.32%.
Regarding `CC(C(=O)O)c1ccc(C(=O)c2ccccc2)s1` (configuration not stated) [Tiaprofenic acid] + CCCCNC(=O)OCC#CI [3-iodo-2-propynyl butylcarbamate (IPBC)], the growth yield worked out at 77.83 ± 0.32% (40 h) and 83.38 ± 0.32% (72 h).
On to `CCCCN(CCCC)CCC(O)c1cc2c(Cl)cc(Cl)cc2c2cc(C(F)(F)F)ccc12` (configuration not stated) [Halofantrine hydrochloride] + CCCCNC(=O)OCC#CI [3-iodo-2-propynyl butylcarbamate (IPBC)], for which the growth yield amounted to 13.8 ± 0.16% (40 h) and 7.66 ± 1.1% (72 h).
For the molecule `CCN1CCCC(OC(=O)C(c2ccccc2)c2ccccc2)C1` (configuration not stated) [Piperidolate hydrochloride] + CCCCNC(=O)OCC#CI [3-iodo-2-propynyl butylcarbamate (IPBC)], the growth yield (40 h) was 85.5 ± 1.6% and the growth yield (72 h) amounted to 94.08 ± 0.73%.
For `CC[C@@]1([C@@H]2O[C@@H]([C@H]3O[C@@](O)(CO)[C@H](C)C[C@@H]3C)C[C@@H]2C)CC[C@H]([C@]2(C)CC[C@]3(C[C@H](O)[C@@H](C)[C@@H]([C@@H](C)[C@@H](OC)[C@H](C)C(=O)O)O3)O2)O1` [Monensin sodium salt] + CCCCNC(=O)OCC#CI [3-iodo-2-propynyl butylcarbamate (IPBC)], in that order: 79.4 ± 9.8% and 89.6 ± 9.2%.
